# Source: ChEMBL document CHEMBL5724796, “Tm Shift (DSF) assay results for EUbOPEN Chemogenomics Library” (2024)
# Key:
# Conditions in all cases: Compound concentration 20.0 uM
# [1] = biological target: Tyrosine-protein kinase ABL1 (Homo sapiens) (UniProt P00519)
# [2] = biological target: Bromodomain-containing protein 4 (Homo sapiens) (UniProt O60885)
# [3] = biological target: Cyclin-dependent kinase 2 (Homo sapiens) (UniProt P24941)
# [4] = biological target: Casein kinase I isoform delta (Homo sapiens) (UniProt P48730)
# Casein kinase I isoform delta (Homo sapiens), sequence (P48730 whole entry, looked up, canonical isoform): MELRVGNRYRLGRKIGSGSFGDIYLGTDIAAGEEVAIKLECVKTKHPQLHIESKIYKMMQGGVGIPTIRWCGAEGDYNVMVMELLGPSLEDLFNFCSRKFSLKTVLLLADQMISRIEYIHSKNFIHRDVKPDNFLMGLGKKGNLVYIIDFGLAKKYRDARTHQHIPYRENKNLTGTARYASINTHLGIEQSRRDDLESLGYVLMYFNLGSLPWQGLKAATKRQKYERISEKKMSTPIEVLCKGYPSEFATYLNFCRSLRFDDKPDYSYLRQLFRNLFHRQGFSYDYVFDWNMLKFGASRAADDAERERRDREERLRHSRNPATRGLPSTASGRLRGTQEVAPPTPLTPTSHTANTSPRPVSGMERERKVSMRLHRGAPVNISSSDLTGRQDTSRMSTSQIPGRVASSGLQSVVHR
# [5] = biological target: Glycogen synthase kinase-3 beta (Homo sapiens) (UniProt P49841)
# Glycogen synthase kinase-3 beta (Homo sapiens), sequence (P49841 whole entry, looked up): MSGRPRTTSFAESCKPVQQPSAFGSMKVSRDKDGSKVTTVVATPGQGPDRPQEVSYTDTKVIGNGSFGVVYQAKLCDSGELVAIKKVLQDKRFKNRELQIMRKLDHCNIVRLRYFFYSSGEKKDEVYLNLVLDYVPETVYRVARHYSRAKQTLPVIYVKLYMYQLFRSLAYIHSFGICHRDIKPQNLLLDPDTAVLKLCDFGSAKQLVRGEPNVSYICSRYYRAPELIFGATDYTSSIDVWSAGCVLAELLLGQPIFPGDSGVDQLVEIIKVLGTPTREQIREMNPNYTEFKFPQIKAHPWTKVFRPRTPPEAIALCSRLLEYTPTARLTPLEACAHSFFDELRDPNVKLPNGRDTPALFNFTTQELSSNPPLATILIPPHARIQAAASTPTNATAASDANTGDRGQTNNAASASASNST
# [6] = biological target: Mitogen-activated protein kinase 1 (Homo sapiens) (UniProt P28482)
# Mitogen-activated protein kinase 1 (Homo sapiens), sequence (P28482 whole entry): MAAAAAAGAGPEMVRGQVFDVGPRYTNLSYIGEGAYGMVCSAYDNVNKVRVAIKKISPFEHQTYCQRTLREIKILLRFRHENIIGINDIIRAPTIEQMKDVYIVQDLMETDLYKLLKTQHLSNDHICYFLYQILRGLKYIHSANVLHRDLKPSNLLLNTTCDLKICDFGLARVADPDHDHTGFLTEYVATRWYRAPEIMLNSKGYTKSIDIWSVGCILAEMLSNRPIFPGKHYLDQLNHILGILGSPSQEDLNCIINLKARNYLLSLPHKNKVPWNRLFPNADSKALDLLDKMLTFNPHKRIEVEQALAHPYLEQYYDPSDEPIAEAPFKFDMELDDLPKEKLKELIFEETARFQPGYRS
# [7] = biological target: T1, Aurora kinase A (Homo sapiens) (UniProt O14965)
# T1 sequence (whole entry): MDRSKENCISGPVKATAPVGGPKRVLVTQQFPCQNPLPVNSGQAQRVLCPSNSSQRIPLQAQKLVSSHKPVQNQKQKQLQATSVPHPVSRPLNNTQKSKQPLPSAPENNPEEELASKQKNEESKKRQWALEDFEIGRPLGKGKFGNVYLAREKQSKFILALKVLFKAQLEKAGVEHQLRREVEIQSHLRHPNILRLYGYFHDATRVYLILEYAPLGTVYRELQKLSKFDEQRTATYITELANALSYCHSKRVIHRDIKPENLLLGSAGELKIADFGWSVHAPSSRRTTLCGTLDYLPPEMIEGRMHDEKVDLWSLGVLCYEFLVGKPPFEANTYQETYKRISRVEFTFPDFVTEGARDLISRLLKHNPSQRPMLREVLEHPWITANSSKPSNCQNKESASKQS
# [8] = biological target: T2, Transcription intermediary factor 1-alpha (Homo sapiens) (UniProt O15164)
# T2 sequence (whole entry): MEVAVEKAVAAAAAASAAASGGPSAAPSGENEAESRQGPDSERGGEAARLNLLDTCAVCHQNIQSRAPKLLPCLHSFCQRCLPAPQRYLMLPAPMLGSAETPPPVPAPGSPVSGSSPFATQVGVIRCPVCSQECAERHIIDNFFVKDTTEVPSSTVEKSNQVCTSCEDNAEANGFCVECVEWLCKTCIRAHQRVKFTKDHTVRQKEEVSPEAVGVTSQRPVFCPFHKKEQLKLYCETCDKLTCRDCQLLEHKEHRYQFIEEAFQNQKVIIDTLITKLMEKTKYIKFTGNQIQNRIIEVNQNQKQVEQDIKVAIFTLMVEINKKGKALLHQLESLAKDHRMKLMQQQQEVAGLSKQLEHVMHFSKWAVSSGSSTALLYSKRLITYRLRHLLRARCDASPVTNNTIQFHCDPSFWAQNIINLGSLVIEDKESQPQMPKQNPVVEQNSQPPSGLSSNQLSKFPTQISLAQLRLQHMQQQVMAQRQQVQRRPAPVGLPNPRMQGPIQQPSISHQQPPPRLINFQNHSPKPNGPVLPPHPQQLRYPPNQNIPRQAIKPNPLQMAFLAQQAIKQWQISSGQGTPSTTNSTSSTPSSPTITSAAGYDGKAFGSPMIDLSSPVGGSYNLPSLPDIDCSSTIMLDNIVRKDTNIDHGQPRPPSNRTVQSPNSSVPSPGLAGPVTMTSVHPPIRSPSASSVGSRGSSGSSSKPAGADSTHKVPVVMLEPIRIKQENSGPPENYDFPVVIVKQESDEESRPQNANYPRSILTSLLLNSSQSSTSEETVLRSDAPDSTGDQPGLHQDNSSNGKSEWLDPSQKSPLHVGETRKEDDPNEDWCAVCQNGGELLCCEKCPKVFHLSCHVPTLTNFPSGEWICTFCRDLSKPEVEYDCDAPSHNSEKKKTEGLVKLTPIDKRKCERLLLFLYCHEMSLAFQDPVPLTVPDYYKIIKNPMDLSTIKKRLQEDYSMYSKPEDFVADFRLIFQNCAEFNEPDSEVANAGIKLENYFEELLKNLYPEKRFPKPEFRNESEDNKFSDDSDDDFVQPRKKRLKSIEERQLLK
# Tyrosine-protein kinase ABL1 (Homo sapiens), sequence (P00519 whole entry): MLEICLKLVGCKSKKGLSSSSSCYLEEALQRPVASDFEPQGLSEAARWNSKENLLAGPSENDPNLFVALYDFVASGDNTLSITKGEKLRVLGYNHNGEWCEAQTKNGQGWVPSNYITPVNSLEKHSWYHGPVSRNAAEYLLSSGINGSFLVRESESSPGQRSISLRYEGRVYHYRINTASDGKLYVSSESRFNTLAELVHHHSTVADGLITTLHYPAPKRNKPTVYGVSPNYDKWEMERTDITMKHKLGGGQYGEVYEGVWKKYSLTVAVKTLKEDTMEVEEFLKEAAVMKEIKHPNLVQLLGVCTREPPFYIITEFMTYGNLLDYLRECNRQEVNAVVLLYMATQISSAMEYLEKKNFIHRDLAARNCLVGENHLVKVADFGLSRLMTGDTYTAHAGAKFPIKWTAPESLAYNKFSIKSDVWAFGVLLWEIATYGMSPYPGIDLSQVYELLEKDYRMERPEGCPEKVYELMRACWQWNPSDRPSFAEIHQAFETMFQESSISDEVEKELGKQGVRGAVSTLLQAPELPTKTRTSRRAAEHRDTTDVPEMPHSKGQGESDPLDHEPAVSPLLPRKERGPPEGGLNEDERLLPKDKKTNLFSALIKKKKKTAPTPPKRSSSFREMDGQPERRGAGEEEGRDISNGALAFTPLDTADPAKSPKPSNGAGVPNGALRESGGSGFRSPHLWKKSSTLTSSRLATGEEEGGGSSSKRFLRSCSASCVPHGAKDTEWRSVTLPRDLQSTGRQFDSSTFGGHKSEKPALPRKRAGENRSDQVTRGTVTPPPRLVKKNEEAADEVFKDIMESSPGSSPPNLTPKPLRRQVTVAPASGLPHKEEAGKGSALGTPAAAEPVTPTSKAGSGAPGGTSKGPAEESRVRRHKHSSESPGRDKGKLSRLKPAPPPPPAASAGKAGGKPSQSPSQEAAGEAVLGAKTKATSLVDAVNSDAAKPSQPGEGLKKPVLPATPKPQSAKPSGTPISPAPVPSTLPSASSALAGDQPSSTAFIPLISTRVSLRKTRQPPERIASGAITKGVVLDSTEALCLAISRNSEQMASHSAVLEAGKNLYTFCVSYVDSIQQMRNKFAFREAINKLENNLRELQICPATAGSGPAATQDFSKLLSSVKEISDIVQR
SMILES,ΔTm [1],ΔTm [2],ΔTm [3],ΔTm [4],ΔTm [5],ΔTm [6],ΔTm [7],ΔTm [8],ΔTm ([5]; Protein concentration 2.0 uM)
O=C(NCCCCc1ccccc1)n1c(=O)oc2cc(-c3ccc(F)cc3)ccc21,0.52 °C,-2.75 °C,0.86 °C,-0.19 °C,0.3 °C,0.07 °C,-1.29 °C,0.81 °C,
COc1cc(C)[nH]c(=O)c1CNC(=O)c1c(C)n([C@H](C)C2CCN(CC(F)(F)F)CC2)c2ccccc12,0.27 °C,-2.03 °C,-0.09 °C,0.08 °C,-0.64 °C,-0.27 °C,0.25 °C,-1.56 °C,
CCOC(=O)c1ccc(-c2ccc(OC(=O)N(C)Cc3cccc(-c4ccncc4)c3)cc2)cc1,1.38 °C,-2.49 °C,0.29 °C,-0.29 °C,-4.12 °C,0.21 °C,-1.65 °C,-0.65 °C,
C[C@]12O[C@H](C[C@]1(O)CO)n1c3ccccc3c3c4c(c5c6ccccc6n2c5c31)CNC4=O,,-1.2 °C,9.18 °C,2.18 °C,4.78 °C,0.35 °C,8.79 °C,-0.11 °C,
O=C(NNc1ccccn1)c1ccccn1,0.12 °C,-1.77 °C,-0.03 °C,-0.33 °C,-0.62 °C,0.17 °C,-0.43 °C,0.92 °C,
C=CCO/N=C1\c2ccccc2-c2nc(C#N)c(C#N)nc21,0.13 °C,-2.12 °C,0.55 °C,-1.63 °C,0.17 °C,-0.02 °C,-2.47 °C,0.9 °C,
N[C@H]1CC[C@H](N[C@@H]2C[C@H]2c2ccccc2)CC1,0.04 °C,-1.89 °C,0.04 °C,-0.14 °C,-0.74 °C,0 °C,-1.42 °C,0.93 °C,
O=C1C(P(=O)(O)O)CC(O)N1O (stereo not drawn),0.12 °C,0.66 °C,-0.03 °C,-0.38 °C,-0.77 °C,0.16 °C,-2.18 °C,-0.46 °C,
Cc1ccc(N2C(=O)/C(=C/C=C/c3ccco3)C(=O)NC2=S)cc1Cl,0.75 °C,-2.47 °C,-0.73 °C,0.31 °C,-1.52 °C,-1.33 °C,-0.68 °C,-2.21 °C,
CC(C)n1nc(-c2cc3cc(O)ccc3[nH]2)c2c(N)ncnc21,,2.33 °C,2.02 °C,5.15 °C,,0.14 °C,3.86 °C,-0.37 °C,2 °C
C=Cc1cc(C(=O)Nc2ccc(C(=N)N)cc2)c(-c2ccc(C(=O)NCC3CC3)nc2C(=O)O)cc1OC,0.26 °C,-1.29 °C,0.57 °C,0.02 °C,-0.41 °C,0.21 °C,-1.17 °C,0.42 °C,
CS(=O)(=O)Nc1ccc(-c2coc3cc(OCc4cccc(C(=O)O)c4)ccc3c2=O)cc1,-0.03 °C,0.08 °C,0.07 °C,-0.49 °C,-0.46 °C,0.64 °C,-0.26 °C,0.89 °C,
O=C1C(P(=O)(O)O)CCCN1O (stereo not drawn),0.38 °C,-1.37 °C,0.09 °C,-0.23 °C,-1.56 °C,0.01 °C,-2.37 °C,-0.05 °C,
C(=C\c1ccccc1)/CN1CCN(CCOC(c2ccccc2)c2ccccc2)CC1,0.28 °C,-3.78 °C,-0.38 °C,-0.31 °C,-0.82 °C,0.07 °C,-2.65 °C,-2.32 °C,
Cc1sc2c(c1C)C(c1ccc(Cl)cc1)=N[C@@H](CC(=O)OC(C)(C)C)c1nnc(C)n1-2,0.27 °C,,0 °C,0.21 °C,-0.11 °C,-0.24 °C,-0.4 °C,-1.48 °C,
N#Cc1ccc([C@H]2CCCC[C@H]2O)cc1C(F)(F)F,0.55 °C,-1.51 °C,0.11 °C,0.3 °C,-0.43 °C,-0.24 °C,-1.09 °C,-1.04 °C,
CCS(=O)(=O)N1CCC([C@@H](C)n2c(C)c(C(=O)NCc3c(OC)cc(C)[nH]c3=O)c3ccccc32)CC1,0.06 °C,-2.35 °C,0.2 °C,0.01 °C,-0.39 °C,-0.34 °C,-0.26 °C,-1 °C,
O=C(N1CCCC[C@@H]1Cc1ccccc1)n1cc(-c2ccc(-c3ccccc3)cc2)nn1,0.24 °C,-2.3 °C,0.21 °C,-1.21 °C,-0.59 °C,-0.45 °C,-2.78 °C,2.73 °C,
O=C(N1CCCC[C@H]1Cc1ccccc1)n1cc(-c2ccc(-c3ccccc3)cc2)nn1,0.09 °C,5.42 °C,0.51 °C,-0.09 °C,-2.39 °C,-0.72 °C,-1.72 °C,1.36 °C,
O=[N+]([O-])c1cc(O)c(O)c([N+](=O)[O-])c1,0.3 °C,2.94 °C,1.19 °C,-0.22 °C,-0.11 °C,0.24 °C,0.17 °C,3.59 °C,
CCCCCn1c(C)c(C(=O)c2cccc3ccccc23)c2ccccc21,0.2 °C,-0.88 °C,0.76 °C,0.04 °C,-0.36 °C,0.95 °C,-2.46 °C,0.22 °C,
COc1cn(-c2ccc(-n3cccn3)cc2F)nc(-c2ccnn2-c2ccccc2)c1=O,0.53 °C,0.2 °C,1.24 °C,0.13 °C,0.96 °C,0.22 °C,-1.86 °C,-0.41 °C,
